Experiment in all cases: NCI-60 one-dose screen, 48 h (100 = growth as untreated, 0 = no growth, -100 = all killed)
Holding throughout (conditions): 10 µM unless noted

The test system of experiment [1] is HCT-15 colon.
The test system of experiment [2] is HT29 colon.
Experiment [3] deals with SNB-75 CNS.
The test system of experiment [4] is SNB-19 CNS.
Experiment [5] has as its system U251 CNS.
Experiment [6] concerns PC-3 prostate.
In experiment [7] the test system is SK-MEL-5 melanoma.
The subject of experiment [8] is UACC-62 melanoma.
The test system of experiment [9] is LOX IMVI melanoma.
Experiment [10] has as its system SK-MEL-28 melanoma.
In experiment [11] the test system is SK-MEL-2 melanoma.
Experiment [12] has as its system EKVX NSCLC.
Experiment [13] deals with SN12C renal.
The test system of experiment [14] is UO-31 renal.
The subject of experiment [15] is TK-10 renal.
Experiment [16] relates to ACHN renal.
In experiment [17] the test system is CAKI-1 renal.
The test system of experiment [18] is CCRF-CEM leukemia.
Experiment [19] deals with MOLT-4 leukemia.

Here are results for eight compounds from PubChem BioAssay (NCI).

About 83,000 compounds went through this panel and 20% of them were active in at least one assay; those are over-represented in the sample as a whole.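 The test compound was applied at a single concentration to cells in 96-well plates for 48 hours, and percent growth was recorded.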 A number with no mark means an inactive call. The source made the active and inactive calls. Rule for the calls: active = growth percent below 10; inactive = the rest.

Turning to `O=S(=O)(NCCNc1nccc(-c2c(-c3cccc(F)c3)nc3sccn23)n1)c1ccc(Br)cc1`, the growth in [1] is 29.2%; in [2], 28.2%; in [3], 75.3%; in [4] it was 59.3%; in [5], 53.4%; in [6], 51%. Also, the growth in [7] is 31.5%; in [8] it was 35.8%; in [9], 38.5%; in experiment [10], 69.1%; in [11], 71.7%; in experiment [12] it was 59.5%. The growth is 42.9% in experiment [13]; 21.2% in experiment [14]; 68.8% in experiment [15]; 30.2% in experiment [16]; 35.1% in experiment [17]; 51% in [18]. The growth in experiment [19] was 35.7%.
On to `S=c1cc(S)c2cc(Br)ccc2[nH]1`, for which the growth in experiment [1] was 99.8%; in experiment [2] it was 96.9%; in experiment [3], 105%; in experiment [4], 94.1%; in experiment [5] it was 98.3%; in experiment [6] it was 78.8%. Also, the growth in experiment [7] is 89%; in experiment [8] it was 83.4%; in experiment [9] it was 95.9%; in experiment [10] it was 98%; in experiment [11], 93.9%; in [12], 105%. Moreover, the growth in experiment [13] was 98.8%; in experiment [14] it was 86.8%; in experiment [15], 125%; in [16] it was 90.4%; in experiment [17], 101%; in experiment [18], 100%. In addition, the growth in [19] was 98.7%.
As for `CC(=O)Nc1cccc(-c2ccc3c(c2)NC(=O)/C3=C\c2ccc[nH]2)c1`, the growth in [1] is 27.2%; in [2], 25.6%; in experiment [3], 53.3%; in [4], 69.1%; in experiment [5], 45.6%; in [6], 63.8%. The growth in experiment [7] is 61.1%; in experiment [8], 48.5%; in [9], 35.9%; in experiment [10] it was 68.3%; in experiment [11] it was 54.7%; in [12], 35%. The growth in experiment [13] is 56.6%; in experiment [14], 25.9%; in [15], 43.2%; in experiment [16] it was 33.8%; in experiment [17], 33%; in experiment [18], 27%. Further, the growth in experiment [19] was 29.4%.
Turning to `Cc1ccc(NC(=O)c2cc(-c3nc4ccccc4s3)c(=O)n(NS(=O)(=O)c3ccc(Cl)cc3)c2N)cc1`, the growth in experiment [1] is 96%; in [2] it was 108%; in experiment [3], 77.5%; in experiment [4] it was 101%; in experiment [5], 104%; in experiment [6], 100%. Further, the growth is 97.8% in [7]; 93.2% in experiment [8]; 102% in experiment [9]; 115% in [10]; 103% in [11]; 92.1% in experiment [12]. Further, the growth was 101% in experiment [13]; 83.9% in experiment [14]; 136% in [15]; 108% in [16]; 85.1% in [17]; 104% in experiment [18]. Further, the growth in [19] is 97.9%.
Regarding `CC(=O)O[C@H]1Cc2c([nH]c3ccccc23)[C@@H](c2ccc(Cl)cc2)N1C(=O)CCNC(C)(C)C`, the growth in [1] was 69.9%; in experiment [2] it was 29%; in experiment [3] it was 42.6%; in [4], 69.3%; in experiment [5], 50.6%; in [6] it was 36.3%. Besides, the growth is -79.5% (active) in [7]; 53.1% in [8]; 25.6% in experiment [9]; 8.92% (active) in [10]; 79.4% in experiment [11]; 67.2% in experiment [12]. Also, the growth in experiment [13] was 58.4%; in experiment [14] it was 23.7%; in experiment [15], 94.5%; in experiment [16] it was 64.5%; in experiment [17] it was 63.6%; in experiment [18], 41%. In addition, the growth in [19] is 28.6%.
For the compound `CCCCCN1C=C/C(=C\C(=O)n2ccc3ccccc32)c2ccccc21`, the growth in experiment [1] is 98.4%; in experiment [2], 80.6%; in experiment [3], 90.9%; in experiment [4], 106%; in [5], 91.1%; in experiment [6] it was 85.3%. The growth in experiment [7] is 97.3%; in [8], 67%; in [9], 92%; in [10], 104%; in experiment [11], 96.9%; in experiment [12], 69.3%. The growth in experiment [13] was 89.9%; in [14], 49.4%; in experiment [15], 110%; in experiment [16], 93.5%; in [17] it was 70.6%; in experiment [18], 94.6%. The growth in [19] is 90%.
Regarding `NC(=NCc1ccccc1)C(N=Nc1ccccc1)C(=O)NCc1ccccc1` (configuration not stated), the growth in experiment [1] was 49.1%; in experiment [2], 18.3%; in experiment [3], 96.9%; in experiment [4] it was 63.4%; in experiment [5], 26.7%; in [6], 62.7%. Besides, the growth is 103% in [7]; 76.6% in [8]; 42.7% in experiment [9]; 106% in experiment [10]; 107% in [11]; 82.5% in experiment [12]. Further, the growth in [13] was 58.6%; in experiment [14] it was 68.3%; in experiment [15], 69.6%; in experiment [16], 92.1%; in experiment [17] it was 54%; in experiment [18] it was 76%. Further, in experiment [19], the growth was 61%.
On to `Cn1ccnc1C(=O)/C=C/c1ccc(CC(=O)NC2CCCCC2)cc1`, for which the growth in experiment [1] was 33.1%; in [2], 15.3%; in experiment [3], 3.39% (active); in [4], 46.2%; in experiment [5], 31.4%; in [6], 59.7%. Further, the growth in experiment [7] is 71.3%; in experiment [8], 73.4%; in experiment [9] it was 44.5%; in experiment [10], 92.3%; in experiment [11], 108%; in experiment [12], 77.4%. The growth is 61.2% in experiment [13]; 60.4% in experiment [14]; 94.8% in [15]; 81.3% in [16]; 66.9% in experiment [17]; 33.5% in experiment [18]. For the same compound, in experiment [19], the growth was 67.7%.
